Screening results as filed in PubChem.
A selection: hits, their analogues and other compounds. The true share with any hit is near 19%.
IL-1B inflam inh – qHTS for Inhibitors of Inflammasome Signaling: IL-1-beta AlphaLISA Primary Screen; THP-1 LPS/ATP IL-1B secretion, AlphaLISA, 16 h; stronger effect = lower value; 4.7% of 360,000 active; activity change, % at 57.5 µM; in the data active means activity change below about -50%; inconclusive means mostly about -30% to -49%
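Secreted IL-1B measured by AlphaLISA bead assay after 16 h compound exposure of THP-1 cells; compounds (final up to 57.5 uM) added 1 h before LPS (250 ng/mL) and ATP (1.25 mM) stimulation; lower signal means less secretion.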
HT1080 IDH1KD tx – qHTS for induction of synthetic lethality in tumor cells producing 2HG: qHTS for the HT-1080-IDH1KD cell line; HT-1080 IDH1 knockdown viability, ATP luminescence, 48 h; Potency, µM (titrated, usually from 46.1 µM), for the others: at the top dose activity, negative = toxicity, most hits filed as cytotoxic; 2% of 360,000 active; AID 686971, 2013;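 further: potency means the concentration at half of the fitted maximal effect; 0% = DMSO wells and -100% = cell-free medium wells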
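Cytotoxicity counter-line: IDH1KD HT-1080, 48 h, CellTiter-Glo. Curves classed by r2, magnitude and activity.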
ELG1 DNA repair – qHTS screen for small molecules that inhibit ELG1-dependent DNA repair in human embryonic kidney (HEK293T) cells expressing luciferase-tagged ELG1. Potency, µM (doses to about 46.1 µM), for inactives: top-dose activity change, negative = inhibition, actives largely listed as inhibitors. AID 504467, 2011. HEK293T ELG1-luciferase reporter, luminescence, 16 h; DNA damage induced by 5-fluorouridine. 2.3% of 330,000 active; further: potency means the concentration at half of the fitted maximal effect; nearly all actives have a fitted effect of over 55% in size
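Step one: seed 2,000 cells per well. Step two: pin-transfer compound or DMSO alongside 5-fluorouridine. Step three: incubate 16 hr, 37 °C, 5% CO2. Step four: add ONE-Glo, wait 30 min, read luminescence.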
HT1080-NT tox – qHTS for induction of synthetic lethality in tumor cells producing 2HG: qHTS for the HT-1080-NT fibrosarcoma cell line; HT-1080-NT fibrosarcoma viability, CellTiter-Glo ATP luminescence, 48 h; Potency, µM (titrated, usually from 46.1 µM), for the others: top-dose activity, negative = less viability, usual class: cytotoxic; 1.6% of 360,000 active; AID 686970, 2013;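 further: NT is the 2HG producing partner of a matched IDH1 knockdown line; potency means the concentration at half of the fitted maximal effect; 0% = DMSO-treated cells and -100% = media-only wells without cells; nearly all actives have a fitted effect of over 55% in size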
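Fibrosarcoma NT cells, 750 per well in 5% FBS RPMI, were exposed to compound for 48 hours. Viability: CellTiter-Glo luminescence.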
DT40 TDP1 CPT – qHTS for Inhibitors of human tyrosyl-DNA phosphodiesterase 1 (TDP1): qHTS in cells in presence of CPT | chicken DT40 Tdp1-/-;hTDP1 cells + 20 nM CPT, ATP luminescence, 48 h | Potency, µM (doses to about 46.2 µM), for inactives: at the top dose activity change, negative = growth inhibition, most hits filed as inhibitors | 12% of 420,000 active | AID 686979, 2013; further: potency means the concentration at half of the fitted maximal effect; nearly all actives have a fitted effect of over 55% in size
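Chicken DT40 Tdp1-/- cells complemented with human TDP1, 400 cells/well, exposed to compounds plus 20 nM camptothecin for at least 48 h at 37 C; viability read as ATP content by CellTiter-Glo luminescence.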
TDP1 cell noCPT – qHTS for Inhibitors of human tyrosyl-DNA phosphodiesterase 1 (TDP1): qHTS in cells in absence of CPT; DT40 Tdp1-/- hTDP1 cells, no CPT, ATP luminescence, 48 h; AID 686978, 2013; 15% of 420,000 active; Potency, µM (doses to about 46.2 µM), without a hit: top-dose activity change, negative = growth inhibition, hits mostly inhibitors; further: potency means the concentration at half of the fitted maximal effect; nearly all actives have a fitted effect of over 55% in size
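Compound effects on proliferation are scored in DT40 Tdp1-/-;hTDP1 cells in the absence of CPT. ATP levels (CellTiter-Glo luminescence) are recorded after a ≥48 hr, 37 °C incubation.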
* marks the source's active call; other numbers are inactive results; ? = inconclusive; . = not tested or not shown. Unless noted, the call rests on the fitted dose curve; in most records, active means well fitted curve in the direction sought with a large enough effect; inconclusive means small, poorly fitted or top-dose-only effect, or another doubt; inactive means no such curve, though single readings can be large; an effect the other way counts as inactive or inconclusive. Unless noted, on the % scale 0 is the no-effect control and ±100 the full control effect.

SMILES	IL-1B inflam inh	HT1080 IDH1KD tx	ELG1 DNA repair	HT1080-NT tox	DT40 TDP1 CPT	TDP1 cell noCPT
Cc1cccc(NC(=O)c2cc(S(=O)(=O)N3CCc4ccccc43)cn2C)c1	23.4	-1.2%	13.4%	-3.4%	-7.7%	7.6%
COc1ccc(-c2cn3nc(N4CCCC(C(=O)NCc5ccccc5OC)C4)sc3n2)cc1 (stereo not drawn)	.	.	.	.	18.4µM*	?
Cc1cc(C(O)c2ncc(-c3cccc4ccccc34)[nH]2)ccc1F (stereo not drawn)	-14.2	-14.2%	.	?	?	?
O=C(NCc1ccc(Cl)cc1)C1CCCN(c2ncnc3onc(-c4ccc(F)cc4)c23)C1 (stereo not drawn)	.	.	.	.	20.6µM*	23.1µM*
COc1ccc(NC(=O)COC(=O)c2c(NC(C)=O)sc(C)c2C)cc1	3.2	-7.1%	.	0.7%	?	?
COc1ccc(CN2C(=O)C(CC(=O)NCCCCc3ccccc3)CC(C(=O)N3CCCCCC3)=C2C)cc1 (stereo not drawn)	.	-6.2%	.	-2.5%	20.9µM*	20.9µM*
Cc1sc2ccccc2[n+]1CCCCBr	.	.	.	.	3.98µM*	5.62µM*
C#CCN1C=CC(=O)[C@@H](OC(=O)Nc2ccc(Cl)cc2)[C@H]1c1ccccc1Br	-10.1	-17.7%	.	3.9%	20.6µM*	23.1µM*
Fc1ccccc1NC(=S)NC1CCCC1	12.3	-0.9%	-11.0%	-2.1%	?	23.1µM*
CCN(Cc1ccc(Cl)s1)C(=O)c1cccc(OCc2c(C)noc2C)c1	?	-4.0%	?	-9.2%	?	?
CCOc1ccc(-n2c(SCC(N)=O)nc3c(oc4ccccc43)c2=O)cc1	.	.	.	.	?	-24.1%
CC(C)CN(CCCNC(=O)CN1N=C(c2ccccc2)CCC1=O)CC(C)C	.	.	.	.	0.6%	-4.3%
Cc1cc(C)cc(OCC(=O)Nc2ccc(-c3nc4ncccc4o3)cc2C)c1	.	.	.	.	-4.5%	?
COc1ccc(S(=O)(=O)N2CCN(c3ccccc3OC)CC2)cc1-c1noc(C)n1	.	.	.	.	-7.1%	-6.4%
COc1cc(OC)c(OC)cc1/C=N/NC(=O)c1ccc2nc[nH]c2c1	-11.6	12.6%	-8.3%	0.3%	-3.2%	-18.5%
COc1ccccc1-c1noc(-c2ccc(N3CCC(C)CC3)c([N+](=O)[O-])c2)n1	.	.	.	.	?	13µM*
O=C1c2ccccc2C(=O)N1CCC#Cc1ccc2cc(CCCO)oc(=O)c2c1	-10.5	21.9%	?	1.4%	-3.0%	-2.4%
O=C(NCCN1CCC(n2c(=O)[nH]c3ccccc32)CC1)c1cc(F)cc(F)c1	-53.0*	-0.6%	.	-17.6%	-10.0%	-29.7%
CCN(CC)S(=O)(=O)c1cccc(-c2nc3n(n2)Cc2ccccc2-3)c1	-16.6	6.4%	-1.9%	3.6%	?	23.1µM*
CCn1c(SCC(=O)N=Nc2c(O)[nH]c3ccccc23)nc2ccccc21	0.8	-6.7%	-29.1%	-12.5%	16.4µM*	16.4µM*
CCOC(=O)CSc1nc2ccccc2c(=O)n1CCc1ccc(OC)c(OC)c1	.	.	.	.	13µM*	11.6µM*
COc1ccc(Br)cc1C(=O)NC(=S)Nc1c(C)n(C)n(-c2ccccc2)c1=O	-21.8	0.9%	-6.4%	-0.3%	-3.2%	-24.8%
